Screening data deposited in PubChem by several laboratories.
Cardiac RTF inh: cardiac RTF calcium sensitivity inhibitors, primary screen, biochemical, IANBD-TnC fluorescence, EC70 calcium; Troponin I, cardiac muscle (Homo sapiens) + Troponin T, cardiac muscle (Homo sapiens) + …; IANBD-labeled cardiac RTF, Ca2+ fluorescence; inhibition, % at 7.15 µM; 340,000 tested, 0.12% active;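 active = inhibition above the mean inhibition of all tested compounds plus 3 SD, cut at about 17% in these data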;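 note: assay run at fixed EC70 calcium of 1.6 mM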
LANA DNA inh: inhibitors of KSHV C-LANA binding to DNA, primary screen, biochemical, fluorescence polarization, FAM-LBS DNA, MBP-C-LANA, single point; Kaposi's sarcoma herpesvirus LANA C-terminal domain (residues 932-1162) DNA binding; inhibition, % at 9 µM; 340,000 tested, 0.078% active; AID 504423, 2011;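 active = highest replicate inhibition at or above 60% at 9 µM, even if other replicates fall short; inactive = all replicates below 60% inhibition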;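 note: 0% = neutral control wells and 100% = 4 µM acridine orange control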
eLon inh: inhibitors of E. coli Lon protease, primary screen, biochemical, fluorescence polarization | P0A9M0 | purified E. coli Lon protease | inhibition, % at 7.94 µM | 360,000 tested, 0.42% active; in the data active = inhibition above about 13%, passing the limit was not always enough;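 note: 0% = enzyme with probe and DMSO and 100% = no enzyme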
Keap1 Nrf2 FP: Keap1-Nrf2 protein-protein interaction inhibitors, primary screen, biochemical, fluorescence polarization, single point; Kelch-like ECH-associated protein 1 (Homo sapiens), Q14145; 340,000 tested, 0.15% active; Keap1 Kelch-Nrf2 peptide fluorescence polarization, 1536-well; inhibition, % at 9.4 µM; AID 504523, 2011; in the data active = inhibition above about 12%;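 note: human Keap1 Kelch domain with fluorescein labeled Nrf2 9mer peptide probe; 0% = neutral control wells and 100% = peptide positive control; higher means more block of Keap1 binding to Nrf2 peptide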
Target sequence (Q14145 whole entry, looked up, the tested form may be a part): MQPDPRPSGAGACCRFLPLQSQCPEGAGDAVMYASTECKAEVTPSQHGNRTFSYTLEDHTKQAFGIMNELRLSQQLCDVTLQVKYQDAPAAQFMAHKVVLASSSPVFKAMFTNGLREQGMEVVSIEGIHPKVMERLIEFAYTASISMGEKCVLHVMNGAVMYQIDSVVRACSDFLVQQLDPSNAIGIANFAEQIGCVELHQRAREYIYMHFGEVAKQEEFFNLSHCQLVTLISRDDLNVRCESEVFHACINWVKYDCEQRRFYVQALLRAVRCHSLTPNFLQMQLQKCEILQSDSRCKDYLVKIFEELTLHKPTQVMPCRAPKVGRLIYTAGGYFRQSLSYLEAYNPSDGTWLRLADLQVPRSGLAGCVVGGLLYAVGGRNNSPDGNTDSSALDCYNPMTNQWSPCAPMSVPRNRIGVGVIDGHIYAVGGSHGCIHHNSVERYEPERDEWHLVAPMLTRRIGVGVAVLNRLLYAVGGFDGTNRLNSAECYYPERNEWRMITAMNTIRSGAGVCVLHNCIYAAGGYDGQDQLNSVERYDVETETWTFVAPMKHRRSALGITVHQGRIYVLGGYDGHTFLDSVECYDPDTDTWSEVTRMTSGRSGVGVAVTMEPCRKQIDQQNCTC
RTF Ca sens act: cardiac RTF calcium sensitivity activators, primary screen, biochemical, IANBD-TnC fluorescence, EC20 calcium; Troponin I, cardiac muscle (Homo sapiens) + Troponin T, cardiac muscle (Homo sapiens) + …; IANBD-labeled TnC RTF fluorescence at EC20 calcium; 0% EC20 calcium, 100% full calcium; activation, % at 7.2 µM; 340,000 tested, 0.24% active;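 active = activation above the mean over all tested compounds plus 3 SD, cut at about 30% in these data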;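 note: rise in fluorescence read as greater calcium sensitivity of cardiac thin filaments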
Active calls of the source: *; i = inactive; x = not tested or not shown; + = active, no number; ! = not confirmed by another sample. Hits are enriched below; roughly 0.82% of the tested compounds scored in any of these assays.

SMILES	Cardiac RTF inh	LANA DNA inh	eLon inh	Keap1 Nrf2 FP	RTF Ca sens act
O=C1NC(=O)C(=Cc2ccc(N3CCOCC3)o2)C(=O)N1	-64	-40	-342	-171	47*
CCOc1cccc(N2C(=O)/C(=C/c3ccco3)C(=O)NC2=S)c1	0	x	-23	0	-8
Cc1ccc(-n2c(O)c(/C=C/C=Nc3ccccc3)c(=O)[nH]c2=O)cc1	-39	-8	-269	-18	39*
CCC(c1nnnn1Cc1ccccc1)N1CCC2(CC1)C(=O)NCN2c1ccccc1 (centres undefined)	x	x	-7	x	x
O=c1[nH]c2ccccc2n1C1CCN(C(CCc2ccccc2)c2nnnn2-c2ccc3c(c2)OCCO3)CC1 (centres undefined)	x	x	-5	x	x
CCOCCCn1c(N)c(C(=O)Nc2sc3c(c2C(=O)OC)CCCC3)c2nc3ccccc3nc21	-35	-1	-58	-10	52*
CC(C)COC(=O)c1ccccc1C(=O)OCC(C)C	-4	2	-5	-4	14
CCN1/C(=C\C=C\C2=[N+](CC)c3ccccc3C2(C)C)C(C)(C)c2ccccc21	i	-43	+	-372	895*
CC(C)[C@@]1(NC(=O)[C@@H]2C[C@@H]3c4cccc5[nH]cc(c45)C[C@H]3N(C)C2)O[C@@]2(O)[C@@H]3CCCN3C(=O)[C@H](Cc3ccccc3)N2C1=O	6	0	-15	0	8
C[C@@H]1CN([C@H](C)CO)C(=O)CCCn2nncc2CO[C@@H]1CN(C)C(=O)Oc1ccc2ccccc2c1	x	x	-5	x	x
C[C@@H]1COc2cccc(N3CCN(C)CC3)c2S(=O)(=O)N1	x	x	-2	x	x
O=C1NC(=O)N(c2ccc3c(c2)OCO3)C(=O)/C1=C\c1ccc(-c2ccccc2C(=O)O)o1	8	5	-18	-4	-1
C[C@H]1CN([C@@H](C)CO)C(=O)CCCn2nncc2CO[C@H]1CN(C)C(=O)Oc1ccc2ccccc2c1	x	x	-3	x	x
O=C1NC(=O)N(c2ccc3c(c2)OCO3)C(=O)/C1=C/c1ccc(N2CCCCC2)o1	-81	-38	-297	-95	78*
O=Cc1c(C(=O)O)n(Cc2ccccc2Cl)c2ccccc12	-3	-1	-1	-5	5
Cc1cc(Cl)ccc1OC(C)C(=O)O (centres undefined)	20*	3	-15	1	5
CCn1c(O)c(C=Nc2ccc(N3CCOCC3)c(Br)c2)c(=O)n(CC)c1=S	-5	18	-6	-15	-2
COc1cccc(C(c2nnnn2Cc2ccccc2)N2CCC3(CC2)C(=O)NCN3c2ccccc2)c1OC (centres undefined)	x	x	0	x	x
CCC1(C)OC(c2ccccc2)=C/C(=C/C=C2C(=O)NC(=O)NC2=O)O1 (centres undefined)	-163	-3	-479	-16	123*
CC(=O)c1ccc2c(c1)C1C(Cl)C(Sc3ccccc3[N+](=O)[O-])CC1C(C(=O)O)N2 (centres undefined)	16	8	22*	-5	-18
O=c1[nH]c(=O)n(-c2ccccc2)c(O)c1/C=C/C=Nc1ccccc1	-71	-26	i	-108	78*
O=S(=O)(c1cccc2ccccc12)N1Cc2ccccc2-n2nncc2C1	x	x	1	x	x
Cc1cc(C)c(Cn2c(C(=O)O)c(C=O)c3ccccc32)c(C)c1	-62	-8	-141	-69	64*
CCCCCN1C(=O)c2ccccc2[C@@]2(C(=O)OCC)Cc3cc(OC)ccc3[C@@H]12	x	x	4	x	x
COc1ccc(-n2c(O)c(/C=C/C=Nc3ccccc3)c(=O)[nH]c2=O)cc1	-223	-70	i	-249	202*
SMILES	Cardiac RTF inh	LANA DNA inh	eLon inh	Keap1 Nrf2 FP	RTF Ca sens act
CC(C)C[C@H]1C(=O)N2CCCC2[C@]2(O)O[C@](NC(=O)[C@@H]3C=C4c5cccc6[nH]cc(c56)CC4N(C)C3)(C(C)C)C(=O)N12 (some centres undefined)	-56	24	62	16*	31*
C[C@]12C[C@H](O)[C@@H](O)C[C@@H]1CC[C@@H]1[C@@H]2CC[C@]2(C)C(=O)CC[C@@H]12	x	x	4	x	x
CN(C)[C@@H]1C(=O)C(C(N)=O)=C(O)[C@@]2(O)C(=O)C3=C(O)c4c(O)cccc4[C@@](C)(O)[C@H]3[C@H](O)[C@@H]12	20*!	124*	37	-2	-18
Cn1cc(C=C(C#N)C#N)c2ccccc21	-44	56	-37	53*	28
CCOC(=O)c1c(NC(=O)c2c(N)n(CCCOC)c3nc4ccccc4nc23)sc2c1CCCC2	-3	1	-12	2	4
CCOC(=O)c1ccc(N2C(=O)CC(N3CC=C(c4ccc(F)cc4)CC3)C2=O)cc1 (centres undefined)	-1	1	-17	-1	4
CC(C)[C@H]1C(=O)N2CCC[C@H]2[C@]2(O)O[C@](NC(=O)[C@@H]3C=C4c5cccc6[nH]cc(c56)C[C@H]4N(C)C3)(C(C)C)C(=O)N12	-28	28	64*	15*	27
COc1cc(CNCCc2ccc3c(c2)OCO3)ccc1O	-4	-1	-6	-7	0
COc1ccc(N2C(=O)NC(=O)/C(=C\c3cn(C)c4ccccc34)C2=O)cc1	-475	35	-98	4	523*
COc1ccc(-n2nnnc2C(c2ccccc2OC(F)(F)F)N2CCC3(CC2)C(=O)NCN3c2ccccc2)cc1 (centres undefined)	x	x	3	x	x
C=CCn1c(O)c(/C=C/C=Nc2ccccc2)c(=O)[nH]c1=O	-4	2	-270	3	2
CCOC(=O)c1cccc(C2=C(CNC(=O)c3ccc([N+](=O)[O-])cc3)[C@H]3CC[C@@H](C2)N3Cc2ccccc2)c1	x	x	3	x	x
CCOc1cc(C=C2C(=O)NC(=S)NC2=O)ccc1O	-2	3	-10	12*	-1
CCN(CC)c1ccc(/C=C2\C(=O)NC(=S)N(c3ccc(OC)cc3OC)C2=O)o1	-101	-32	i	-21	76*
O=c1[nH]c2ccccc2n1C1CCN(Cc2ccc(-c3nc4ccc(F)cc4nc3-c3ccccc3)cc2)CC1	x	x	5	x	x
COc1cc2c(C(=O)N3CCN(C)CC3)c(C)n(C)c2cc1Br	-6	8	20*	1	-3
COc1ccc(N2C(=O)/C(=C/c3ccc(N(C)C)o3)C(=O)NC2=S)cc1	-67	0	-339	-6	55*
CN1Cc2c(c(C#N)c(N)n(C)c2=S)CC1(C)C	-76	22	40*	16*	50*
C=CCN1C(=O)/C(=C/c2ccc(N3CCOCC3)o2)C(=O)NC1=S	-35	-26	-144	-53	66*
O=C1NCN(c2ccccc2)C12CCN(C(c1ccccc1OC(F)(F)F)c1nnnn1C1CCCC1)CC2 (centres undefined)	x	x	4	x	x
O=c1[nH]c(=O)n(C2CCCCC2)c(O)c1C=Nc1ccc(N2CCOCC2)cc1	-7	198*	-2	-2	7
